Test results published in the supplement of paper PMC12636033.
± gives the standard deviation of the averaged measurements. Over roughly 33,000 sequences, “E-score (rank enrichment, -0.5 to 0.5)” has its median near -0.0075; the highest 2% begin near 0.23. This is one part of a sample in which the highest values are shown more often than they occur.

The sequences below were run on WT Max(13-93) synthetic (M65Nle) (assay: PBM 8-mer E-score (E-score (rank enrichment, -0.5 to 0.5)); higher = stronger preferential binding).
Protocol: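 Protein binding microarray (universal PBM chip covering all 10-mers in fixed probe flanks) with chemically synthesized human Max(13-93) bHLH-LZ analogs (not full-length Max) bearing noncanonical residues (hArg, Tha, Aib, Nle at 65) and aromatic Cys staples. Read-out per 8-mer (and its reverse complement): E-score (rank-based enrichment, -0.5 to 0.5) and Z-score of median probe intensity.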

Sequence | PBM 8-mer E-score
ATGATTAA | 0.0011 ± 0.15
AGTAGCGA | -0.0978 ± 0.08
GTAGTACA | 0.0953 ± 0.0039
GCACGTAC | 0.0338 ± 0.094
CTATAAAC | -0.0175 ± 0.061
ACCGGAGT | -0.185 ± 0.077
GTTACATA | 0.113 ± 0.0025
GATTCCCA | -0.0229 ± 0.034
AACGCGTG | 0.222 ± 0.068
CAAACAGC | 0.244 ± 0.0038
CATTCGCG | 0.0727 ± 0.022
CTACGTGA | -0.0378 ± 0.094
TGATCGAA | 0.0153 ± 0.063
GTTTCCGA | 0.0231 ± 0.1
CCATGTCA | -0.0624 ± 0.05
ATGGTCCA | -0.0964 ± 0.052
ACATGTGC | 0.359 ± 0.0051
AAGCACGT | 0.367 ± 0.028
CACGTGAG | 0.404 ± 0.019
CTATAAGA | 0.00621 ± 0.13
CGAAACGC | -0.14 ± 0.0054
CGCATCAG | -0.138 ± 0.15
TACGTGAA | 0.0446 ± 0.099
ATGCAGTG | 0.0344 ± 0.068
ACGCGTGA | 0.219 ± 0.081

Sequence | PBM 8-mer E-score
CTATCATA | 0.1619 ± 0.00089
AAAGGTGA | 0.0498 ± 0.1
GAAACATC | 0.0695 ± 0.12
AATGCAAC | 0.172 ± 0.014
ACTACAGT | 0.0566 ± 0.059
AACGTGAC | 0.205 ± 0.016
ATCTTCAG | 0.0326 ± 0.1
AACGTGCA | 0.283 ± 0.044
AAGGCTCC | -0.199 ± 0.056
ATGCCACG | 0.259 ± 0.059
AGCACATG | 0.343 ± 0.004
CTAATGGA | -0.125 ± 0.0031
AATAATCA | 0.125 ± 0.0096
AAATGATA | 0.197 ± 0.029
CCTAACAA | 0.11 ± 0.026
CGGATGAC | 0.00616 ± 0.15
ATGCGCAC | 0.102 ± 0.09
ATCATTAA | 0.238 ± 0.023
ATATGGTA | 0.241 ± 0.069
CCGTGTCC | -0.00903 ± 0.072
ACTGTGTG | 0.0422 ± 0.088
TACACATA | 0.213 ± 0.083
AAGAACAG | 0.137 ± 0.033
GCATAGTA | 0.0884 ± 0.0015
AAATCGCT | -0.0979 ± 0.047

Sequence | PBM 8-mer E-score
AACCCAAG | 0.00894 ± 0.087
CCAGTGGG | -0.122 ± 0.16
CATGATGA | 0.233 ± 0.045
ATAAGTTA | 0.258 ± 0.062
AACATGTT | 0.137 ± 0.042
GTTCGGGA | -0.13 ± 0.11
AACCTAGT | -0.18 ± 0.029
AGATTATG | -0.178 ± 0.043
AACATGCA | 0.202 ± 0.039
CAATAAAA | 0.29 ± 0.011
CATGCACA | 0.353 ± 0.0061
CACCACTA | 0.129 ± 0.17
CGATCGTC | -0.278 ± 0.042
AATGTGAC | -0.0272 ± 0.014
AAAATAGG | 0.031 ± 0.16
GTGTCCGA | -0.00187 ± 0.12
CTACATTC | 0.0193 ± 0.054
AGATCTAG | -0.118 ± 0.06
ACCTATCT | 0.211 ± 0.065
ACATGCGA | 0.141 ± 0.025
CACGCGAG | 0.0779 ± 0.018
ACTAAGAC | -0.0588 ± 0.021
ATATACCA | 0.153 ± 0.019
ATTAGGCG | -0.0541 ± 0.021
ATGGTTTA | 0.161 ± 0.047

Sequence | PBM 8-mer E-score
GTGTGTTA | 0.242 ± 0.099
ATACACGA | 0.194 ± 0.032
CACATGAC | 0.317 ± 0.0056
ACGTGCCC | 0.247 ± 0.032
CCACGTGC | 0.488 ± 0.0054
TACGTGGA | 0.109 ± 0.08
ATATGTCA | 0.1 ± 0.073
ACGTGGTA | 0.347 ± 0.069
ACGTGCTA | 0.311 ± 0.019
CTGCCAAG | -0.0342 ± 0.067
ACGTGCTC | 0.298 ± 0.013
AAGAGATC | -0.149 ± 0.086
GCTCCTTA | -0.0526 ± 0.048
ACATGCAG | 0.126 ± 0.044
AATAAAAT | 0.144 ± 0.068
ATTAATTG | 0.128 ± 0.089
CTAGGTAA | -0.0715 ± 0.093
AACGCATG | 0.305 ± 0.042
GGCGGATA | -0.183 ± 0.13
CACGTAAA | 0.13 ± 0.054
GCTTTTTA | 0.237 ± 0.16
AATTATAG | 0.279 ± 0.07
ACGTGTGA | 0.192 ± 0.054
ACCGGAAA | -0.104 ± 0.11
CAAGCATG | 0.24 ± 0.053

Sequence | PBM 8-mer E-score
AACCATGC | 0.162 ± 0.018
GATGTGGC | -0.117 ± 0.057
CAAAAAAC | 0.161 ± 0.012
TACGATAA | 0.194 ± 0.094
TAATGTGA | 0.233 ± 0.075
AACAATTA | 0.248 ± 0.061
CTTTCTAC | 0.317 ± 0.053
AAAGAATA | 0.241 ± 0.039
AACACAGG | -0.0563 ± 0.091
ATATGTTC | 0.179 ± 0.0093
AATGCACG | 0.245 ± 0.045
CATGTATA | 0.24379 ± 0.00015
AGTCGGTC | -0.181 ± 0.0094
TCAGATCA | -0.0835 ± 0.073
ATGAAAAA | 0.158 ± 0.13
ACATGGAG | 0.198 ± 0.015
TGCCCGCA | 0.0712 ± 0.065
CCTTTTTA | 0.171 ± 0.029
GTGTTATA | 0.215 ± 0.0088
AATCACCT | 0.115 ± 0.11
CCCGCCCA | 0.183 ± 0.043
ACCGCTAG | -0.0126 ± 0.12
ATATGTTG | 0.0792 ± 0.065
AAACTACC | 0.0484 ± 0.067
CATAACCA | 0.165 ± 0.033

Sequence | PBM 8-mer E-score
ACCATTCC | 0.00607 ± 0.099
ATATAGTC | 0.107 ± 0.0014
ATAAAAAT | 0.209 ± 0.032
ATTTAAAG | 0.0962 ± 0.044
CACGCTCG | 0.266 ± 0.035
ACATACGC | 0.0685 ± 0.056
AAACAGTC | -0.0664 ± 0.047
CCCCCGCC | 0.0274 ± 0.11
GGAAGTAA | 0.238 ± 0.048
CTTGGGAC | -0.183 ± 0.081
ACGCTACA | 0.275 ± 0.013
ATGTTCAC | -0.109 ± 0.027
TTGCTAAA | -0.0675 ± 0.037
CCATGCAC | 0.0862 ± 0.038
CGCGGAAA | -0.0276 ± 0.059
AATGCCTG | -0.0228 ± 0.16
CATGCATC | 0.101 ± 0.018
TAGTAGGA | -0.0355 ± 0.069
ATCTAAGG | 0.00267 ± 0.011
ACTTGATC | -0.0132 ± 0.16
CCAGCGGA | -0.175 ± 0.022
CCTGTGAA | -0.00915 ± 0.077
CCATGGGG | -0.138 ± 0.011
AGGAGGTA | -0.168 ± 0.047
GGTAAACA | 0.0182 ± 0.025

Sequence | PBM 8-mer E-score
ATTTGTTA | 0.0868 ± 0.01
ATTTTGCC | -0.00751 ± 0.0085
TGTTATAA | 0.255 ± 0.026
AGCCGAGG | -0.103 ± 0.058
CTTATGAA | 0.0318 ± 0.11
GTTTTAAA | 0.0916 ± 0.047
AGTAAACA | 0.177 ± 0.012
ATATGGTC | 0.164 ± 0.09
ATAAATAG | 0.18 ± 0.017
ATGATAAG | 0.17 ± 0.054
CGCTGTGA | -0.0883 ± 0.11
AAAAATAT | 0.256 ± 0.017
CAAATCCA | 0.0485 ± 0.13
CCAACCGC | -0.126 ± 0.13
CTTAAATA | 0.139 ± 0.023
GTATTATA | 0.251 ± 0.046
CCCCTGGC | -0.127 ± 0.042
AACAATAT | 0.252 ± 0.089
ACGCATAG | 0.0507 ± 0.032
ACGTGTGC | 0.348 ± 0.0039
CTGTGAAA | 0.00343 ± 0.13
ATACGTGA | -0.00216 ± 0.0077
